Most compounds without a hit are left out; they make up all but 2.4% or so of the library.
Pol kappa inh-1: inhibitors of human DNA polymerase kappa; Q9UBT6; purified Pol kappa, fluorescent DNA synthesis assay, 10 min; Potency, µM (doses to about 107 µM), without a hit: at the highest dose activity, negative = inhibition, actives largely listed as inhibitors; hit rate 0.53% among 400,000; AID 588579; note: % is set by controls: 0 for no effect and ±100 for the full control effect
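Pol kappa 10 nM + cpd, 15 min RT; start w/ substrate 50 nM final; fluorescence kinetic read, 0 and 10 min. Neg ctrl: buffer, no enzyme.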
Pol eta inh-1: inhibitors of human DNA polymerase eta. AID 588591. hit rate 1.2% among 390,000. Q9Y253. Potency, µM (series often up to 114 µM), without a hit: top-dose activity change, negative = inhibition, actives largely listed as inhibitors. recombinant Pol eta, fluorescent DNA replication assay; note: % is set by controls: 0 for no effect and ±100 for the full control effect
Target sequence (Q9Y253 whole entry, looked up): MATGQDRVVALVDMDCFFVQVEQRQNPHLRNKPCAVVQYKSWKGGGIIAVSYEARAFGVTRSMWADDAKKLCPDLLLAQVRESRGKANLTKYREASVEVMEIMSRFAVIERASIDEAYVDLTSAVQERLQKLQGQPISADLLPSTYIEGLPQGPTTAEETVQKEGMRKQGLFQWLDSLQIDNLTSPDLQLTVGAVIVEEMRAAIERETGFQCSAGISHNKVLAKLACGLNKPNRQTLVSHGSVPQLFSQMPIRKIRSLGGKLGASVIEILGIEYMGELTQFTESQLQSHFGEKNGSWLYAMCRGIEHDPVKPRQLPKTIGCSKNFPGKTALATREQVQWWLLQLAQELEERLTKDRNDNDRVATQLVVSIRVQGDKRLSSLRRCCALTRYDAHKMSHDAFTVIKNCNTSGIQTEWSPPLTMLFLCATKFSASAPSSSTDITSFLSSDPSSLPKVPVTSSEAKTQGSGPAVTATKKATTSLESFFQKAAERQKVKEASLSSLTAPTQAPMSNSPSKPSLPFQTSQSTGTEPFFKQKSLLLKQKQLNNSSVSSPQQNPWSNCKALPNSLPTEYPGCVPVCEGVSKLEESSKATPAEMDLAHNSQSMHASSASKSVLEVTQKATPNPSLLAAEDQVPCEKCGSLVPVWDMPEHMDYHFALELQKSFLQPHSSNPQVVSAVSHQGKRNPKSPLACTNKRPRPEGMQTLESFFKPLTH
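Pol eta (10 nM) was preincubated with compounds for 15 min at room temperature, after which fluorescent replication substrate (50 nM final) was added to start the reaction. Fluorescence was read kinetically at 0 and 10 min.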
POLI inh: blocks human DNA polymerase iota activity | Potency, µM (doses to about 115 µM), for the others: at the top dose activity, negative = inhibition, usual class: inhibitors | hit rate 1% among 390,000 | AID 588590 | Pol iota fluorescent replication assay, 10 min | Q9UNA4
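Fluorescent replication assay read twice, at 0 min and 10 min after adding 50 nM (final) substrate. Enzyme (10 nM) and compounds were first incubated 15 min at room temperature; enzyme-free buffer wells were negative controls.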
L3MBTL1 block: L3MBTL1 (human) inhibition. Q9Y468. AlphaScreen L3MBTL1–H3K9me1 peptide binding. Potency, µM (series often up to 57.1 µM), without a hit: at the top dose activity, negative = inhibition, actives largely listed as inhibitors. hit rate 0.66% among 230,000. AID 485360; note: % is set by controls: 0 for no effect and ±100 for the full control effect; nearly all actives have a fitted effect of over 60% in size
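AlphaScreen assay: L3MBTL1 (50 nM final) was preincubated 30 min at room temperature with biotinylated H3(1-15)K9me1 peptide (75 nM final), then 30 min with library compounds; streptavidin donor and nickel chelate acceptor beads (10 ug/mL final) added, 30 min dark.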
POLB inh: inhibitors of human DNA polymerase beta; Potency, µM (series often up to 114 µM), inactives show top-dose activity change, negative = inhibition, actives largely listed as inhibitors; P06746; hit rate 1.3% among 340,000; AID 485314; Pol beta primer extension/strand displacement, fluorescence kinetic; note: % is set by controls: 0 for no effect and ±100 for the full control effect
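Pol beta (10 nM) and compounds were preincubated 15 min at room temperature, then 50 nM substrate (final) started primer extension/strand displacement. Reads were taken at 0 and 10 min; concentration-response data were fitted to a four-parameter Hill equation.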
TbPGK inh: blocks T. brucei phosphoglycerate kinase; shares compounds with Pol kappa inh-1; TbPGK coupled GAPDH assay, Kinase-Glo luminescence; Potency, µM (doses to about 57.5 µM), without a hit: top-dose activity change, negative = inhibition, usual class: inhibitors; hit rate 79% among 500; AID 686980; note: % is set by controls: 0 for no effect and ±100 for the full control effect; nearly all actives have a fitted effect of over 65% in size
POLI cherry-pick: Confirm cherry-picked inhibitors of human polymerase iota; shares compounds with Pol kappa inh-1; Pol iota primer extension, TAMRA/BHQ fluorescence; Potency, µM, actives largely listed as inhibitors; hit rate 77% among 1,500; AID 720496
Pol kappa inh-2: confirmation of human DNA polymerase kappa inhibitors; purified Pol-kappa, fluorescent strand-displacement substrate; AID 720501; hit rate 76% among 920; shares compounds with Pol eta inh-1; Potency, µM, most hits filed as inhibitors
Pol eta inh-2: confirmation of human DNA polymerase eta inhibitors; Pol eta primer extension, TAMRA/BHQ fluorescence, 10 min; hit rate 64% among 2,600; Potency, µM, usual class: inhibitors; shares compounds with Pol eta inh-1
Active calls of the source: *; ? = inconclusive; . = not tested or not shown; [ ] = another dose, or the depositor's remark. Calls come from the whole dose curve; as a rule, active = well fitted curve in the direction sought with a large enough effect; inconclusive = small, poorly fitted or top-dose-only effect, or another doubt; inactive = no such curve, though single readings can be large; an effect the other way counts as inactive or inconclusive. Potency is the fitted concentration of half-maximal effect.

SMILES	Pol kappa inh-1	Pol eta inh-1	POLI inh	L3MBTL1 block	POLB inh	POLI cherry-pick	Pol kappa inh-2	Pol eta inh-2	others
O=C(N/N=C/c1ccc([N+](=O)[O-])o1)c1cc2c(ccc3ccccc32)o1	-25%	32µM*	?	6.3µM*	3.2µM*	27*	.	19*
C=C(C)C(=O)Nc1ccc2c(c1)OCCOCCOCCO2	79µM*	22µM*	?	3.5µM*	10µM*	.	.	19*	TbPGK inh=?
O=C(O)c1ccccc1NS(=O)(=O)c1ccc(NN=Cc2ccccc2F)c([N+](=O)[O-])c1	?	28µM*	56µM*	-21%	.	?	.	60*
O=S1(=O)NCC23CCC(CC21)O3 (configuration not stated)	2%	.	-17%	.	.	.	.	.
N=C1S/C(=C\c2ccc(-c3ccccc3C(=O)O)o2)C(=O)N1c1ccc2c(c1)OCO2	79µM*	20µM*	13µM*	.	25µM*	67*	19*	43*
O=S(=O)(c1ccc2nc(-c3ccco3)c(-c3ccco3)nc2c1)N1CCOCC1	?	14µM*	?	-88%	28µM*	42*	9.5*	24*
CCOc1cc(N2CCOCC2)c(OCC)cc1NC(=O)c1cc(-c2ccco2)nc2ccccc12	4%[60.1 µM]	79µM*	?	-10%	?	?	.	.
CNC(=O)C1CCC(Cn2c(=O)c3sccc3n(CC(=O)Nc3cc(C)cc(C)c3)c2=O)CC1 (configuration not stated)	6%	3%	3%	.	2%	.	.	.	TbPGK inh=-28%
Cc1ccc(CNC(=O)CN2C(=O)C3(SCC(=O)N3c3ccc(F)c(F)c3)c3ccccc32)cc1 (configuration not stated)	-9%	-21%	20%	.	-4%	.	.	.
O=c1ccc2c(-c3ccccc3)c3ccc(O)cc3oc-2c1	?	40µM*	32µM*	.	7.9µM*	34*	3*	11*
O=C(c1ccco1)N1CCC2(CCCN(Cc3ccccc3)C2)CC1	0%[60.1 µM]	.	.	.	.	.	.	.
O=[N+]([O-])c1ccc(C=NNC(=S)NN=Cc2ccc([N+](=O)[O-])cc2)cc1	25µM*	?	14µM*	.	.	19*	17*	43*
CC(=O)N[C@@H](CSC(=O)[C@]1([C@@H](O)C(C)C)NC(=O)[C@H](C)[C@@H]1O)C(=O)O	-15%[12 µM]	.	.	.	.	.	.	.
O=C(N/N=C/c1cn(Cc2cccc(F)c2)c2ccccc12)c1cc(O)cc(O)c1	7.1µM*	1.6µM*	?	.	1.4µM*	8.4*	.	8.5*	TbPGK inh=2.1µM*
O=C(O)c1ccc(/C=N/NC(=O)c2ccc(CN3c4cccc5cccc(c45)S3(=O)=O)cc2)cc1	?	22µM*	25µM*	.	?	?	.	60*
O=C(O)CN1C(=O)/C(=C\c2cc(Br)ccc2OCc2ccccc2F)SC1=S	-14%	?	-25%	.	?	.	.	?
O=C(N/N=C/c1cc(Cl)c(O)c(Cl)c1)c1cc2c(ccc3ccccc32)o1	?	22µM*	?	.	28µM*	?	75*	43*
COC(=O)c1ccc(COc2ccc(/C=N/Nc3cccc(C(=O)O)c3)cc2)cc1	?	18µM*	32µM*	25µM*	-30%	60*	.	27*
O=C(CSc1nc2ccsc2c(=O)n1CC1CCC(C(=O)O)CC1)c1ccc(Cl)cc1 (configuration not stated)	?	40µM*	20µM*	.	22µM*	42*	60*	.
CC(C)c1ccc(S(=O)(=O)Nc2ccc3oc4c(c3c2)C(=O)CC(C)(C)C4)cc1	-11%	-4%	12%	.	5%	.	.	.
CCCN1CN=C(Nc2nc3ccccc3o2)NC1	3%	-16%	58%	-2%	-7%	.	.	.
Oc1ccc(Nc2nc3ccccc3n3cnnc23)cc1	-5%	-21%	40%	.	-2%	.	.	.
COc1ccccc1NC(=O)C1=C(C)Nc2ncnn2C1c1cccn1C (configuration not stated)	-7%[60.1 µM]	-6%	-16%	.	-1%	.	.	.
Cc1ccc(S(=O)(=O)N2CCN(c3cc(-c4cccs4)nc4ccccc34)CC2)cc1	-22%	.	1%	.	.	.	.	.
O=C(Nc1ccc(F)cc1)Nc1nnc(-c2ccncc2)s1	-28%	-15%	?	2%	76%	.	.	.
SMILES	Pol kappa inh-1	Pol eta inh-1	POLI inh	L3MBTL1 block	POLB inh	POLI cherry-pick	Pol kappa inh-2	Pol eta inh-2	others
Cc1ccc(S(=O)(=O)N2CCN(c3nc(-n4cncn4)nc4ccccc34)CC2)cc1	-21%	.	?	.	.	.	.	.
O=C1SC(c2ccccc2)=N/C1=C/c1ccco1	4%	6%	33%	-6%	-17%	.	.	.
O=C(NC1CCCCC1)N1CCN(Cc2ccco2)CC1	0%	-21%	82%	2%	1%	.	.	.
COCCN=c1scc(-c2ccco2)n1/N=C/c1ccc(O)c(O)c1O	0%	4.5µM*	2µM*	1.4µM*	2.8µM*	11*	.	9.5*
CC(OC(=O)/C(C#N)=C/c1ccc(N(C)C)cc1)C(=O)N(C)Cc1ccccc1 (configuration not stated)	?	50µM*	89µM*	.	1%	27*	.	24*
CC(C)(C)C(=O)c1sc2nc(-c3cccs3)cc(C(F)(F)F)c2c1N	2%	-11%	8%	49%	3%	.	.	.
Cc1cc(NC(=O)CSc2nc3c([nH]c4ccccc43)c(=O)n2-c2cccc(Cl)c2)no1	-6%[60.1 µM]	-3%	4%	.	8%	.	.	.
Cn1c(SCC(=O)Nc2nncs2)nnc1C1CC1	?	22µM*	?	.	6.3µM*	38*	.	30*
O=Cc1c2[nH]c3ccccc3c2cc2[nH]c3ccccc3c12	0%[19.4 µM]	.	.	.	.	.	.	.

Bioassay records (PubChem)
